# Experimental data as given in the supplement of paper PMC7724964.
# T1: SHC1 149-317 PID (domain begin residue: 149, domain end residue: 317), P29353
# T1 chain: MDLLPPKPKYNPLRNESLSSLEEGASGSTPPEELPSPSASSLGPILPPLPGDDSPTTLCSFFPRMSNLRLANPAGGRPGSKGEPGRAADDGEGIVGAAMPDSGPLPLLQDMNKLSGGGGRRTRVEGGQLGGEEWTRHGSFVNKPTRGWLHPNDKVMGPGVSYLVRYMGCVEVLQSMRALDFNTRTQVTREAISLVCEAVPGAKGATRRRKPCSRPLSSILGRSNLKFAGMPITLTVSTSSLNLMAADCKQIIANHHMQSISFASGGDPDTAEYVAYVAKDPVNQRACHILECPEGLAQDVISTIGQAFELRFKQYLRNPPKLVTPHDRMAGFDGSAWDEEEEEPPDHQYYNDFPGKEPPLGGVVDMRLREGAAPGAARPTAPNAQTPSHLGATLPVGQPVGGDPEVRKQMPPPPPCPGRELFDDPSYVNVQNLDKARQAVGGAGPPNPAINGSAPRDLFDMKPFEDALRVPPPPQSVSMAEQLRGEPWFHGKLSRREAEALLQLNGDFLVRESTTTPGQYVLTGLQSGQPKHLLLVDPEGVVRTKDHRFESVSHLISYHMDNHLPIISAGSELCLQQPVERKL
# T2: SPRED1 13-131 WH1 (domain begin residue: 13, domain end residue: 131), Q7Z699
# T2 chain: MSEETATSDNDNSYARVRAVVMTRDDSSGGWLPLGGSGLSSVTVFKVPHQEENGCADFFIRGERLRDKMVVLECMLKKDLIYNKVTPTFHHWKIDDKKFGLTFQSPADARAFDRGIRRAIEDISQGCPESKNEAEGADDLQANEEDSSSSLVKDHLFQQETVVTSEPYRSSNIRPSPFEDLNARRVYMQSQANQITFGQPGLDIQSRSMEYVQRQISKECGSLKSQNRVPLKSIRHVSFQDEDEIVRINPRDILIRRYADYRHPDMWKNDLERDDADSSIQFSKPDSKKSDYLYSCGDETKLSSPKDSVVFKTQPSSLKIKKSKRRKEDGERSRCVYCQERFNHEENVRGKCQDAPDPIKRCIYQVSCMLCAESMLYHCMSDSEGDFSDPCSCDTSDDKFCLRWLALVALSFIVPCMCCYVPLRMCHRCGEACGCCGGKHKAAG
# T3: SPSB2 26-221 SPRY (domain begin residue: 26, domain end residue: 221), Q99619
# T3 chain: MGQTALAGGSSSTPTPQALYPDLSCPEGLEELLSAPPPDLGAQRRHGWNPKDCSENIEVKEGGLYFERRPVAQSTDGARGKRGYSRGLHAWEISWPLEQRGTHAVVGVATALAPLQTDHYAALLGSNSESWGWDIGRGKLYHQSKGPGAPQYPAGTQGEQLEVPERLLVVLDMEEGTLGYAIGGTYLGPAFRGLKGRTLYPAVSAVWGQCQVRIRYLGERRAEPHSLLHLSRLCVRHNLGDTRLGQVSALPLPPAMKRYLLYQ
# T4: SPRED2 1-124 WH1 (domain begin residue: 1, domain end residue: 124), Q7Z698
# T4 chain: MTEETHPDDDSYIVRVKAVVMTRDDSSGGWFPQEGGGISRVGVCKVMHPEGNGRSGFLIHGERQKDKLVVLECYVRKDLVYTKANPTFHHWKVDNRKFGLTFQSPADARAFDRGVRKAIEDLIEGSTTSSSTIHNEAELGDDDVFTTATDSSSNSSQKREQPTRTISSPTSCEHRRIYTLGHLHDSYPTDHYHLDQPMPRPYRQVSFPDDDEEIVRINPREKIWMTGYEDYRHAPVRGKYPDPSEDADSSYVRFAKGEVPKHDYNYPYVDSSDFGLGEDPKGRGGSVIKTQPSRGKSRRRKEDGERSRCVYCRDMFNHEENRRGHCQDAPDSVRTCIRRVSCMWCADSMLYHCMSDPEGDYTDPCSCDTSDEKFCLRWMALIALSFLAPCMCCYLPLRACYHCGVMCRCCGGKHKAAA
# T5: SPRED3 1-117 WH1 (domain begin residue: 1, domain end residue: 117), Q2MJR0
# T5 chain: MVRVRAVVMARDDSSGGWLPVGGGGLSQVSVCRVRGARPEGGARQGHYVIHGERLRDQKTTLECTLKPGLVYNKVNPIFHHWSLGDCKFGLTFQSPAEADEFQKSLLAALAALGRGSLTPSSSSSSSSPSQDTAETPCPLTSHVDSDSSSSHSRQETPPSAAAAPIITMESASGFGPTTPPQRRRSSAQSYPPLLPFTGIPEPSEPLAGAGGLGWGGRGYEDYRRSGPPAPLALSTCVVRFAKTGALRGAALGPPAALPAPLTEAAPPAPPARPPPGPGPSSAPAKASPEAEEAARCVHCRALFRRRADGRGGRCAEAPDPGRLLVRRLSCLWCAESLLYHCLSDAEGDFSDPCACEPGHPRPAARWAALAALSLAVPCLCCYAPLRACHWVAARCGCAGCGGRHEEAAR
# T6: SND1 650-910 TUDOR+SNase (domain begin residue: 650, domain end residue: 910), Q7KZF4
# T6 chain: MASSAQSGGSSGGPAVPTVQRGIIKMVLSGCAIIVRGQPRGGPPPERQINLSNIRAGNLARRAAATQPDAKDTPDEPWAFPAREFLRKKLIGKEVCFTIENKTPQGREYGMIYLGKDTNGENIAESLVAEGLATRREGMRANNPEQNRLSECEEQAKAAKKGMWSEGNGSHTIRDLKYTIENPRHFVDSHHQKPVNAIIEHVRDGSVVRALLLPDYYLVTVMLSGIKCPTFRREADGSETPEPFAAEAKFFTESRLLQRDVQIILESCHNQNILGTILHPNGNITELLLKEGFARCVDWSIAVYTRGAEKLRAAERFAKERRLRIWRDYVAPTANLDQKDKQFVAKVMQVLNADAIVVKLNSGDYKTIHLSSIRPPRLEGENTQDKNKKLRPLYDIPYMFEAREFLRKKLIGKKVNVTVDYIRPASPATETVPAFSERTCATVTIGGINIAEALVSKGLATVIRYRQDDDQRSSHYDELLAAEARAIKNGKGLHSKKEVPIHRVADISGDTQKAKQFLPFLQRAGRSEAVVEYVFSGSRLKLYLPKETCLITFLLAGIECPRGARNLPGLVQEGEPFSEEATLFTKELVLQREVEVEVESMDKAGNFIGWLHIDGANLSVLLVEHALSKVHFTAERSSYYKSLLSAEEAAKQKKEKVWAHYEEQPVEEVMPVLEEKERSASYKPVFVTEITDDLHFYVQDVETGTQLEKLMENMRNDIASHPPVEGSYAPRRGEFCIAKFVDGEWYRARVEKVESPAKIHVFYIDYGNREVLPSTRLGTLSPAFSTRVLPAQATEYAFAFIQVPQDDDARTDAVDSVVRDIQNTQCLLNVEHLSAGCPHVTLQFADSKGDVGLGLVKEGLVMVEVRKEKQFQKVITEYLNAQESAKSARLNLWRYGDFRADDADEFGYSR
# T7: SPAG1 615-745 TPR_1 (domain begin residue: 615, domain end residue: 745), Q07617
# T7 chain: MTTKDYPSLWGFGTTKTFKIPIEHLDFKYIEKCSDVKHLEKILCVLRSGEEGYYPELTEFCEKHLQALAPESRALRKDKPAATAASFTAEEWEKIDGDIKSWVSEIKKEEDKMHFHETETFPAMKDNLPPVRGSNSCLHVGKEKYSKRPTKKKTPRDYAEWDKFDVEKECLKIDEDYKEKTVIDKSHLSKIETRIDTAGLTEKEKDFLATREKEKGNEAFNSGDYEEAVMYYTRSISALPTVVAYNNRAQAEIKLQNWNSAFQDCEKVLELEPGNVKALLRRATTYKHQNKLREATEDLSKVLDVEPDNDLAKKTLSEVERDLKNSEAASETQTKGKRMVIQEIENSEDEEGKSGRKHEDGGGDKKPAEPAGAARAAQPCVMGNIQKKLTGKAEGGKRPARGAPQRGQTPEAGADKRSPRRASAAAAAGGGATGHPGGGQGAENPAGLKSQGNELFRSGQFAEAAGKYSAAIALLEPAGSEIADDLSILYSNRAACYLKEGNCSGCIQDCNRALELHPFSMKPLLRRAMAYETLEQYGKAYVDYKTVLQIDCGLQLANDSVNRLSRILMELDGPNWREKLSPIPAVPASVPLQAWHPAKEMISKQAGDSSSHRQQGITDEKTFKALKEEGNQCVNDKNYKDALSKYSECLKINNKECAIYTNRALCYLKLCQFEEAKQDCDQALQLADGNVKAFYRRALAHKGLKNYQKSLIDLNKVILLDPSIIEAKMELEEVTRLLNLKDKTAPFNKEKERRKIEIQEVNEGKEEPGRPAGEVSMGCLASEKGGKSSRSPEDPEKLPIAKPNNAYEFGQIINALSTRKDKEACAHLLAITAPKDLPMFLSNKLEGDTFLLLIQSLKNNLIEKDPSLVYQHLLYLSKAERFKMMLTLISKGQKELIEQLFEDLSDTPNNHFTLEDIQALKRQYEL
# Legend:
# Test in all cases: phage ELISA signal ratio (GST-PRM binding over GST background); higher = stronger binding of peptide-phage to the PRM
# [1] = target: T1, SHC1 149-317 PID (domain begin residue: …
# Outline: (§1)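 Each value is the phage ELISA signal on the glutathione S-transferase (GST)-domain fusion divided by the signal on GST alone. Human peptide recognition domains were expressed in 96-well plates, fused to the C-terminus of GST, and selected against an M13 phage library carrying randomized, cysteine-free, glycine-flanked hexadecapeptides on the gene-8 major coat protein. After five selection rounds, approximately 48 individual clones from rounds 4 and 5 were tested by phage ELISA, and positive clones were sequenced.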
# [2] = target: T2, SPRED1 13-131 WH1 (domain begin …
# Outline: as §1
# [3] = target: T3, SPSB2 26-221 SPRY (domain begin …
# Outline: as §1
# [4] = target: T4, SPRED2 1-124 WH1 (domain begin residue: …
# Outline: as §1
# [5] = target: T5, SPRED3 1-117 WH1 (domain begin residue: …
# Outline: as §1
# [6] = target: T6, SND1 650-910 TUDOR+SNase (domain begin …
# Outline: as §1
# [7] = target: T7, SPAG1 615-745 TPR_1 (domain begin …
# Outline: as §1
binder,measurement,setting,value
QVDQGEYVYGFWWEVL,phage ELISA signal ratio,[1],9.85
WATVSEWGDWTTVVFN,phage ELISA signal ratio,[2],3.55
YFYLDSNNNQVIPSSV,phage ELISA signal ratio,[3],21.9
WEGYYQFLVPDTHTSE,phage ELISA signal ratio,[1],18.9
GYKLWETETSWWFVPA,phage ELISA signal ratio,[4],14
HVQWINHSFMMDMPQN,phage ELISA signal ratio,[1],15.5
EWGIMDSEWWGRYYEM,phage ELISA signal ratio,[1],6.81
AHFELMNNNWLVPEFW,phage ELISA signal ratio,[3],30.8
NDQYTWSQVHQGWLPL,phage ELISA signal ratio,[5],26.5
PWDMIWDDPSWAPMLE,phage ELISA signal ratio,[6],7.49
WMWDGLAVVHMVPESV,phage ELISA signal ratio,[5],8.68
VTPQEMWEEYIATLQI,phage ELISA signal ratio,[5],23.4
HPIFNDAGGLQGWFSY,phage ELISA signal ratio,[4],11.1
DVWYTTSESIIQYMQS,phage ELISA signal ratio,[5],27.7
GFLDPNQNIVRETLIL,phage ELISA signal ratio,[3],34.2
GAGELEWYPIWWDVTH,phage ELISA signal ratio,[4],17.3
MVDLNGNTYSESMVAV,phage ELISA signal ratio,[3],33.8
GIVPWWHDSGDHWGPL,phage ELISA signal ratio,[4],19.4
ESEGSHYWNYFADAIA,phage ELISA signal ratio,[1],18.2
ERVMDLNGNWITKSVA,phage ELISA signal ratio,[3],10.8
YYLDENQNWISEGFLW,phage ELISA signal ratio,[3],12.1
SSMWWTDTGDMYLRPE,phage ELISA signal ratio,[4],4.88
MDLLEQQMWQDYFLWH,phage ELISA signal ratio,[7],3.83
YDWFSAVVEDQWEKVS,phage ELISA signal ratio,[6],6.56
EELWDQWHSWVTEPDE,phage ELISA signal ratio,[6],4.69
YEEFLDLNSNLQGLKT,phage ELISA signal ratio,[3],12.3
TGENNNVMPPHLSEHV,phage ELISA signal ratio,[3],11.7
AWFEGPFDTSHWQWEA,phage ELISA signal ratio,[4],7.72
MNFMDIWDHMAIPPEQ,phage ELISA signal ratio,[6],7.06
